# Compound activity as filed in PubChem.
# Rows were chosen to be rich in hits. Some 11% of all compounds tested hit in one or more screens of this group.
# HP1b binding inh – blocks HP1-beta chromodomain binding to methylated histone tails | AlphaScreen HP1-beta / biotin-H3K9me3 peptide binding | Potency, µM (titrated, usually from 114 µM), inactives show at the top dose activity change, negative = inhibition, most hits filed as inhibitors | actives 0.56% (n = 390,000) | AID 540317; note: potency is the fitted concentration of half-maximal effect; nearly all actives have a fitted effect of over 70% in size
#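 AlphaScreen: HP1-beta (50 nM) preformed 30 min with biotin-H3(1-18)K9me3 peptide (50 nM) in PBS pH 7.4, 0.01% Tween-20. Compound added for 30 min at RT, then streptavidin donor/nickel chelate acceptor beads (10 ug/mL) for 30 min.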
# BAZ2B inh – inhibitors of human BAZ2B bromodomain; AlphaScreen BAZ2B-H3K14Ac peptide displacement; Potency, µM (titrated, usually from 114 µM), inactives show at the top dose activity change, negative = inhibition, hits mostly inhibitors; actives 4.4% (n = 360,000); AID 504333; note: potency is the fitted concentration of half-maximal effect; % is set by controls: 0 for no effect and ±100 for the full control effect; nearly all actives have a fitted effect of over 60% in size
#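 BAZ2B (50 nM) with biotin-H3(5-23)K14Ac peptide (50 nM) in PBS pH 7.4, 0.01% Tween-20, preformed 30 min, then compound 30 min at room temperature; top concentration 110uM. AlphaScreen streptavidin donor/nickel chelate acceptor beads (10 ug/mL final), 20 min dark, signal read.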
# PI5P4Ka inh – inhibitors of human PI5P4K alpha; P48426; actives 1.2% (n = 330,000); max response, %; AID 652105; PI5P4Kalpha enzyme, ADP-Glo luminescence, 60 min; hits give low values; active = max response of -50% or lower; inconclusive = between -30% and -50%; inactive = -30% or higher; note: value at the top dose of about 77 µM; % is set by controls: 0 for no effect and ±100 for the full control effect
#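 Human PI5P4Kalpha with substrate in 0.038 M HEPES pH 7.4, 0.28 mM EGTA, 0.1% CHAPS, 5% DMSO; reaction started with 5 microM ATP (final), 60 min at room temperature. ADP formed read by ADP-Glo luminescence.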
# L3MBTL1 block – blocks human L3MBTL1. actives 0.66% (n = 230,000). Q9Y468. Potency, µM (series often up to 57.1 µM), for the others: at the top dose activity, negative = inhibition, actives largely listed as inhibitors. AlphaScreen L3MBTL1–H3K9me1 peptide binding. AID 485360; note: potency is the fitted concentration of half-maximal effect; % is set by controls: 0 for no effect and ±100 for the full control effect; nearly all actives have a fitted effect of over 60% in size
#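 L3MBTL1 (50 nM) pre-complexed 30 min with biotinylated H3(1-15)K9me1 peptide (75 nM), then compounds added for 30 min at room temperature; AlphaScreen streptavidin donor/nickel chelate acceptor beads (10 ug/mL final) read after 30 min dark incubation.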
# G9a inh – blocks human histone lysine methyltransferase G9a. Q96KQ7. G9a H3K9 monomethylation, AlphaScreen, 2 h. Potency, µM (series often up to 102 µM), inactives show at the highest dose activity, negative = inhibition, actives largely listed as inhibitors. actives 8.8% (n = 350,000). AID 504332; note: potency is the fitted concentration of half-maximal effect; % is set by controls: 0 for no effect and ±100 for the full control effect; nearly all actives have a fitted effect of over 75% in size
#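 Signal arises when biotinylated H3K9 peptide, once monomethylated, bridges streptavidin donor and antibody-captured acceptor beads. Enzyme at 20 nM was preincubated 15 min with test compounds; peptide 500 nM and SAM 20 uM then reacted for 2 h.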
# JMJD2A Tudor – JMJD2A Tudor domain (human) inhibition; O75164; AID 504339; Potency, µM (highest dose often 114 µM), for the others: top-dose activity change, negative = inhibition, most hits filed as inhibitors; AlphaScreen JMJD2A-Tudor / H3K4me3 peptide binding; actives 4.4% (n = 390,000); note: potency is the fitted concentration of half-maximal effect; % is set by controls: 0 for no effect and ±100 for the full control effect; nearly all actives have a fitted effect of over 50% in size
# * hit, by the source's call; u = inconclusive; x = no result given; [ ] = remark or other dose. Unless noted, calls come from the whole dose curve; as a rule, active = well fitted inhibition curve with a large enough effect; inconclusive = small, poorly fitted or top-dose-only effect; inactive = no such curve, though single readings can be large or run the other way.
SMILES,HP1b binding inh,BAZ2B inh,PI5P4Ka inh,L3MBTL1 block,G9a inh,JMJD2A Tudor
COc1cc(-c2nnc3sc(Cc4ccccc4)nn23)cc(OC)c1OC,u,-30%,u,-4%,35µM*,u
CCn1cc2nc(SCc3cccc(OC)c3)n(Cc3ccc(Cl)cc3)c(=O)c2n1,8%,-6%,x,x,-41%[59 µM],-13%
O=C(CCN1CCc2ccccc2C1)c1ccc2c(c1)OCCO2,10%,-32%,x,-2%,8.9µM*,-14%
CC1=C(C(=O)Nc2cccnc2)C(c2cccc(Br)c2)n2nc(SCc3ccccc3)nc2N1 (configuration not stated),6%,1%,x,x,8%[59 µM],-15%
COc1cc(NS(=O)(=O)c2ccc(NC(=O)/C(=C/c3ccccc3Cl)NC(=O)c3ccccc3)cc2)nc(OC)n1,11%,u,0,2%,u,-20%
CC(=O)NC1=NN(C(C)=O)C(c2ccccc2)S1 (configuration not stated),-24%,-13%,u,-3%,2%,11µM*
CCOC(=O)Cc1csc(NC(=O)NC2(C(F)(F)F)Oc3ccccc3O2)n1,13%,u,x,x,8.9µM*,-6%
Cc1ccc(-n2c(-c3ccncc3)n[nH]c2=S)cc1,5%,-2%,1,x,8.9µM*,22µM*
Cc1ccc2c(c1)C1CN(C)CCC1N2Sc1ccccc1[N+](=O)[O-] (configuration not stated),u,16µM*,-3,x,u,32µM*
COc1ccc(CN(CC2CCCO2)S(=O)(=O)c2ccc(C(=O)O)cc2)cc1OC (configuration not stated),45%,-6%,x,6%,56µM*,-7%
CCOC(=O)C1=C(O)C(=O)N(c2ccc(S(N)(=O)=O)cc2)C1c1ccc(Cl)cc1 (configuration not stated),6%,u,-5,-2%,7%[0.501 µM],-27%
CCOc1ccc(NC(=O)CN2CCN(CC(=O)Nc3ccc(F)cc3)CC2)cc1,67%,1%,8,5%,3%[12.7 µM],-10%
O=C(NCCc1c[nH]c2ccccc12)c1ccccc1,20%,-19%,-11,-3%,-4%,-20%
O=C(NNC(=S)NC(=O)c1ccccc1[N+](=O)[O-])c1ccccc1O,29%,u,8,u,-38%,89µM*
O=C(Nc1cccnc1)c1cccc(-c2cc3ccccc3oc2=O)c1,26%,u,-1,-23%,-1%,-27%
CCOC1=C/C(=C/c2c(N)n3nc(S(=O)(=O)CC)sc3nc2=O)C=CC1=O,5%,-28%,-56*,-15%,35µM*,-19%
CCOc1ccccc1CNC(=O)C1CCN(C(=O)N2CCOc3ccc(Cl)cc32)CC1,3%,u,x,x,u,u
COc1ccccc1NC(=O)CSC1=Nc2ccccc2N=C(c2ccc(F)cc2)C1,5%[57 µM],u,x,x,2%[59 µM],-32%
CCCSCCCNC(=O)C1CCN(C(=O)c2cc3sccc3n2C)CC1,10%,6%,x,x,10%[59 µM],-23%
Cc1ccc(N/C=C2/Sc3ccccc3NC2=O)cc1,56%,-23%,-21,3%,-48%,-16%
N[C@@H]1C(O)OC(CO)C(O)C1O (some centres not stated),x,x,x,x,-38%[2.33 µM],x
COC(=O)c1cc(OC)c(OC)cc1NC(=O)c1cccc(OC)c1OC,53%,-15%,-6,1%,15%[12.7 µM],0%
Cc1ccc(CNCc2ccc3c(c2)OCO3)cc1,u,u,13,6%,13µM*,1.4µM*
O=C(COC(=O)c1ccc(Br)o1)Nc1cccc(S(=O)(=O)N2CCOCC2)c1,15%,x,-4,2%,x,-14%
CCOc1ccccc1CNC(=O)CCn1ccc2cc(S(=O)(=O)N3CCC(C)CC3)ccc21,47%,-9%,x,x,-7%[59 µM],-8%
SMILES,HP1b binding inh,BAZ2B inh,PI5P4Ka inh,L3MBTL1 block,G9a inh,JMJD2A Tudor
O=[N+]([O-])c1ccc(NN=Cc2cccc3ccccc23)nc1,2%,x,1,x,x,-15%
CCN(CC)CCN(C(=O)C1=COCCO1)c1nc2c(OC)ccc(OC)c2s1,17%,-21%,-1,x,45µM*,-17%
Cc1nc(N2CCOCC2)c2c(C(=O)NCCc3ccccc3)c(C)oc2n1,27%,13%[57.1 µM],x,x,-21%[59 µM],-5%
O=C1COc2ccc(S(=O)(=O)N3CCCC3)cc2N1,19%,7%,3,x,-3%[59 µM],-1%
CCN(CC)CCN(C(=O)CCS(=O)(=O)c1ccccc1)c1nc2cc3c(cc2s1)OCO3,46%,-14%,-4,x,45µM*,-23%
Cc1cc(C(=O)NN=C2CCCC2)c2ccccc2n1,6%,-6%,-2,-3%,-23%,11µM*
COc1cccc(NC(=S)NC(=O)/C=C/c2ccco2)c1,-12%,50µM*,-54*,-27%,45µM*,u
Clc1ccc(-n2nnnc2-c2cnc3ccccc3c2-c2ccccc2)cc1,5%,-20%,-3,-11%,14µM*,-31%
CC(Sc1nnc(NC2CC2)s1)C(=O)Nc1ccc(N2CCOCC2)cc1 (configuration not stated),16%,-19%,-4,-6%,45µM*,-1%
CS/C(=C\[N+](=O)[O-])Nc1ccc(OC(F)(F)F)cc1,23%,-32%,8,-4%,50µM*,-12%
CCCC(C)C(=O)Nc1nc(C)c(-c2csc(Nc3ccccc3OC)n2)s1 (configuration not stated),-17%,u,-3,-5%,7.9µM*,u
c1ccc(NCc2cccnc2)cc1,18%,-7%,1,x,45µM*,-20%
COc1ccc(CCNC(=S)NC(=O)c2ccc(Br)cc2)cc1OC,12%,32µM*,4,-26%,-32%,-34%
COc1ccc([C@@H]2[C@H]3CN(C(C)=O)CC=C3C(C#N)=C(N)C2(C#N)C#N)c2ccccc12,35%,-4%,-6,0%,45µM*,-7%
N#Cc1ccc(C(=O)NC(=S)N2CCOCC2)cc1,47%,x,-5,6%,x,-5%
Cc1ccc(-c2cc3nc(-c4ccccc4)cc(C(F)(F)F)n3n2)cc1,38%,4%,x,x,2%[59 µM],32%
O=C(O)CN(CCN(CC(=O)O)CC(=O)O)CCN(CC(=O)O)CC(=O)O,x,x,x,x,-11%[59 µM],x
N#CC1(C#N)CC(C=O)=C(N)C1(C#N)CC(=O)c1ccc(F)cc1 (configuration not stated),-18%,-33%,0,-6%,32µM*,-9%[57.1 µM]
COC(=O)c1c(=O)n(O)c2ccc(OC)cc2[n+]1[O-],15%,u,-13,-9%,32µM*,u
CCN(CC)C(=O)c1ccc2c(=O)n(CCOC)c(=S)[nH]c2c1,39%,u,-11,x,45µM*,18µM*
CCN(CC)c1ccc(CNS(=O)(=O)c2cc3c(cc2C)NC(=O)CO3)cc1,8%[57 µM],-36%,x,x,14µM*,u
